This is an account of results in PubChem BioAssay (NCATS).

Calls of active or inactive are those of the source. Calls follow the shape of the dose curve; as a rule, active = well fitted inhibition curve with a large enough effect; inconclusive = small, poorly fitted or top-dose-only effect; inactive = no such curve, though single readings can be large or run the other way.

This assay in a line: qHTS assay for measurement of the activity of small molecule inhibitors on Zika virus induced Caspase-3 activity in human astrocytoma cells (AID 1224859). The conditions noted are these: SNB-19 ZIKV-induced caspase-3/7, luminescence, 6 h; series mostly up to 45.7 µM. The gist of the method:
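Luminescent caspase-3/7 read-out (30 min reagent, room temperature) in human SNB-19 cells infected 6 h with ZIKV (2 FFU/cell) after 1 h compound pre-incubation; Data were normalised to uninfected and infected wells.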
A general note: Quantitative high-throughput screening tests each substance at several concentrations.
In the case of `O=S1(=O)N(CCN2CC=C(c3c[nH]c4cc(F)ccc34)CC2)c2cccc3c2N1CCC3`, the call was inactive. Turning to `NC(Cc1cc(O)c(O)cc1O)C(=O)O` (stereo unspecified), the call was inactive. The value for `COc1ccc2[nH]cc(CCN)c2c1` was “inactive”. The value for `C[C@H](N)Cc1cccc(C(F)(F)F)c1` was “inactive”; that for `N[C@@]1(C(=O)O)CC[C@@H](C(=O)O)C1` was “inactive”; that for `c1ccc2c(N3CCNCC3)cccc2c1` was “inactive”. `NCC(O)c1cc(O)c(O)cc1F` (stereo unspecified): the result was inactive. The same measure for `NCCc1ccc(S(=O)(=O)F)cc1`: “inactive”; for `O=[N+]([O-])c1ccc2nc(N3CCNCC3)ccc2c1`: “inactive”.

Consider `CCCCCCCCCCCCCC(=O)O[C@@H]1[C@@H](C)[C@@]2(O)[C@@H](C=C(CO)C[C@@]3(O)C(=O)C(C)=C[C@@H]23)C2C(C)(C)[C@@]21OC(C)=O` (stereo partly specified), for which the call was inactive.

Regarding `COc1ccc(OC)c(C(O)C(C)N)c1` (stereo unspecified), the result was inactive.

Take `CN1CCc2cccc(Cl)c2CC1`: the compound was called inactive. Turning to `NCCCP(=O)(O)O`, the call was inactive. The same measure for `CC(C)(C)c1o[nH]c(=O)c1CC(N)C(=O)O` (stereo unspecified): “inactive”; for `CC1(C(=O)O)C2CCC(O2)C1(C)C(=O)O` (stereo unspecified): “inactive”. For the compound `CCn1cnc2c(Nc3cccc(Cl)c3)nc(N[C@@H]3CCCC[C@@H]3N)nc21`, the call was inactive.
